In the supplement of paper PMC4709259:
Structures can show the parent of a compound that is named as a salt. ± gives the standard deviation.

Experiments:
Jurkat [1] = test: mean cell size (FSC-A) relative to DMSO control (fraction of control); higher = larger cells; details: 48 h
In short: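 Jurkat cells at 600 cells/µl were incubated for 1 h and then treated for 48h with the Enzo Screen-Well FDA Approved Drug Library v2.0 at 25µM, with DMSO at 0.9% (v/v) final. Compounds that reduced counts below 20% of controls were retested in 10-fold dilutions down to 25nM. Cell count and mean cell size, taken as forward scatter area, were measured by flow cytometry relative to solvent-only controls. Each plate carried 6-12 controls, and values are means of 3 biological replicates.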

Jurkat [2] = test: cell count relative to DMSO control (fraction of control); higher = more cells (less growth inhibition); details: 48 h

Compound	mean cell size (Jurkat [1])	cell count (Jurkat [2])
CC(=O)N[C@@H](CS)C(=O)O [Acetylcysteine] (concentration: 25 µM)	1.02 ± 0.059	0.772 ± 0.059
CC1=C(/C=C/C(C)=C/C=C/C(C)=C/C(=O)O)C(C)(C)CCC1 [Tretinoin] (concentration: 25 µM)	0.88 ± 0.031	1.02 ± 0.11
CC[C@H]1OC(=O)[C@H](C)[C@@H](O[C@H]2C[C@@](C)(OC)[C@@H](O)[C@H](C)O2)[C@H](C)[C@@H](O[C@@H]2O[C@H](C)C[C@H](N(C)C)[C@H]2O)[C@](C)(OC)C[C@@H](C)C(=O)[C@H](C)[C@@H](O)[C@]1(C)O [Clarithromycin] (concentration: 25 µM)	0.977 ± 0.057	1.05 ± 0.078
COCCCOc1ccnc(C[S+]([O-])c2nc3ccccc3[nH]2)c1C (stereo not drawn) [Rabeprazole·Na] (concentration: 25 µM)	0.923 ± 0.02	0.523 ± 0.06
Cc1c2oc3c(C)ccc(C(=O)N[C@@H]4C(=O)N[C@H](C(C)C)C(=O)N5CCC[C@H]5C(=O)N(C)CC(=O)N(C)[C@@H](C(C)C)C(=O)O[C@@H]4C)c3nc-2c(C(=O)N[C@@H]2C(=O)N[C@H](C(C)C)C(=O)N3CCC[C@H]3C(=O)N(C)CC(=O)N(C)[C@@H](C(C)C)C(=O)O[C@@H]2C)c(N)c1=O [Dactinomycin (= Actinomycin D)] (concentration: 25 nM)	0.784 ± 0.019	0.49 ± 0.11
CCCCCOC(=O)Nc1nc(=O)n([C@@H]2O[C@H](C)[C@@H](O)[C@H]2O)cc1F [Capecitabine] (concentration: 25 µM)	0.957 ± 0.019	1.01 ± 0.091
CCCCC[C@H](O)/C=C/[C@H]1[C@H](O)CC(=O)[C@@H]1C/C=C\CCCC(=O)O [Dinoprostone] (concentration: 25 µM)	0.88 ± 0.019	0.399 ± 0.11
CC1(C)S[C@@H]2[C@H](NC(=O)[C@H](N)c3ccc(O)cc3)C(=O)N2[C@H]1C(=O)O [Amoxicillin] (concentration: 25 µM)	0.988 ± 0.012	0.866 ± 0.063
CC(=O)Nc1nnc(S(N)(=O)=O)s1 [Acetazolamide] (concentration: 25 µM)	1.04 ± 0.061	0.755 ± 0.054
CCN1CCN(C(=O)N[C@@H](C(=O)N[C@@H]2C(=O)N3[C@@H]2SC(C)(C)[C@@H]3C(=O)O)c2ccccc2)C(=O)C1=O [Piperacillin] (concentration: 25 µM)	1 ± 0.015	0.91 ± 0.068
NC(=O)Cc1cccc(C(=O)c2ccccc2)c1N [Nepafenac] (concentration: 25 µM)	0.934 ± 0.019	0.727 ± 0.025
CO/N=C(\C(=O)N[C@@H]1C(=O)N2C(C(=O)O)=C(COC(N)=O)CS[C@H]12)c1ccco1 [Cefuroxime·Na] (concentration: 25 µM)	0.994 ± 0.028	0.945 ± 0.051
CC(=O)CC(c1ccccc1)c1c(O)c2ccccc2oc1=O (stereo not drawn) [Warfarin·Na] (concentration: 25 µM)	1.04 ± 0.051	0.708 ± 0.045
C[C@@H](O)[C@H]1C(=O)N2C(C(=O)O)=C(SCCNC=N)C[C@H]12 [Imipenem] (concentration: 25 µM)	0.883 ± 0.063	0.344 ± 0.13
COC(=O)[C@@H]1CC2=CC(=O)CC[C@]2(C)[C@@]23O[C@@H]2C[C@@]2(C)[C@@H](CC[C@@]24CCC(=O)O4)[C@H]13 [Eplerenone] (concentration: 25 µM)	1.19 ± 0.035	0.521 ± 0.06
C#C[C@]1(O)CC[C@H]2[C@@H]3CCC4=CC(=O)CC[C@@H]4[C@H]3C(=C)C[C@@]21CC [Etonogestrel] (concentration: 25 µM)	0.997 ± 0.025	0.557 ± 0.013
C[C@@H](O)[C@H]1C(=O)N2C(C(=O)O)=C(S[C@@H]3CN[C@H](CNS(N)(=O)=O)C3)[C@H](C)[C@H]12 [Doripenem] (concentration: 25 µM)	0.94 ± 0.011	0.963 ± 0.12
Cc1ccccc1N1C(=O)c2cc(S(N)(=O)=O)c(Cl)cc2NC1C (stereo not drawn) [Metolazone] (concentration: 25 µM)	0.997 ± 0.03	0.918 ± 0.095
Cc1cc(NS(=O)(=O)c2ccc(N)cc2)no1 [Sulfamethoxazole] (concentration: 25 µM)	0.962 ± 0.036	0.809 ± 0.063
N[C@@H](CC(=O)N1CCn2c(nnc2C(F)(F)F)C1)Cc1cc(F)c(F)cc1F [Sitagliptin Phosphate] (concentration: 25 µM)	0.999 ± 0.021	0.554 ± 0.18
Cn1c(=O)c2[nH]cnc2n(C)c1=O [Aminophylline] (concentration: 25 µM)	0.96 ± 0.035	0.984 ± 0.066
CN(C)CCCN1c2ccccc2Sc2ccc(Cl)cc21 [Chlorpromazine·HCl] (concentration: 2.5 µM)	1.06 ± 0.017	0.631 ± 0.15
C#Cc1cccc(Nc2ncnc3cc(OCCOC)c(OCCOC)cc23)c1 [Erlotinib] (concentration: 25 µM)	0.838 ± 0.026	0.666 ± 0.04
COc1nc(N)nc2c1ncn2[C@@H]1O[C@H](CO)[C@@H](O)[C@@H]1O [Nelarabine] (concentration: 25 µM)	1.4 ± 0.014	0.201 ± 0.029
CC(=O)Nc1ccc(O)cc1 [Acetaminophen] (concentration: 25 µM)	1.03 ± 0.037	0.891 ± 0.031

Compound	mean cell size (Jurkat [1])	cell count (Jurkat [2])
Cc1onc(-c2ccccc2Cl)c1C(=O)N[C@@H]1C(=O)N2[C@@H]1SC(C)(C)[C@@H]2C(=O)O [Cloxacillin·Na] (concentration: 25 µM)	0.99 ± 0.031	0.703 ± 0.056
C=CC(N)CCC(=O)O (stereo not drawn) [Vigabatrin] (concentration: 25 µM)	1.002 ± 0.0073	0.829 ± 0.075
C[C@]12CC[C@@H]3c4ccc(O)cc4CC[C@H]3[C@@H]1CCC2=O [Estrone] (concentration: 25 µM)	0.963 ± 0.033	0.842 ± 0.094
CC1=C(/C=C/C(C)=C\C=C\C(C)=C\C(=O)O)C(C)(C)CCC1 [Alitretinoin] (concentration: 25 µM)	0.927 ± 0.025	0.555 ± 0.18
CCOC(=O)C1=C(COCCN)NC(C)=C(C(=O)OC)C1c1ccccc1Cl (stereo not drawn) [Amlodipine] (concentration: 25 µM)	1.06 ± 0.053	0.268 ± 0.055
O=C(O)c1cc(/N=N/c2ccc(S(=O)(=O)Nc3ccccn3)cc2)ccc1O [Sulfasalazine] (concentration: 25 µM)	0.965 ± 0.024	0.914 ± 0.11
Nc1nc2ccc(OC(F)(F)F)cc2s1 [Riluzole·HCl] (concentration: 2.5 µM)	1.01 ± 0.028	0.573 ± 0.029
C[C@H]1c2cccc(O)c2C(O)=C2C(=O)[C@]3(O)C(O)=C(C(N)=O)C(=O)[C@@H](N(C)C)[C@@H]3[C@@H](O)[C@@H]21 [Doxycycline Monohydrate] (concentration: 25 µM)	0.861 ± 0.021	0.266 ± 0.051
C[C@]12C=CC(=O)N[C@@H]1CC[C@@H]1[C@@H]2CC[C@]2(C)[C@@H](C(=O)Nc3cc(C(F)(F)F)ccc3C(F)(F)F)CC[C@@H]12 [Dutasteride] (concentration: 25 µM)	0.983 ± 0.052	0.636 ± 0.17
O=C(CCCCCCC(=O)Nc1ccccc1)NO [Vorinostat] (concentration: 250 nM)	0.947 ± 0.035	0.71 ± 0.048
Nc1nc2c(ncn2COCCO)c(=O)[nH]1 [Acyclovir (Acycloguanosine) Zovirax] (concentration: 25 µM)	0.977 ± 0.028	0.842 ± 0.022
Cn1c(=O)c2nc[nH]c2n(C)c1=O [Theophylline] (concentration: 25 µM)	0.947 ± 0.041	1.05 ± 0.031
Nc1nc(=O)[nH]cc1F [Flucytosine] (concentration: 25 µM)	0.997 ± 0.035	0.919 ± 0.025
CC(=O)O[C@]1(C(C)=O)CC[C@H]2[C@@H]3C=C(C)C4=CC(=O)CC[C@]4(C)[C@H]3CC[C@@]21C [Megestrol Acetate] (concentration: 25 µM)	0.9825 ± 0.0053	0.704 ± 0.059
CNCCCC12CCC(c3ccccc31)c1ccccc12 [Maprotiline·HCl] (concentration: 2.5 µM)	0.991 ± 0.018	0.788 ± 0.053
C#CCN[C@@H]1CCc2ccccc21 [Rasagiline Mesylate] (concentration: 25 µM)	1.03 ± 0.024	1.01 ± 0.058
COC(=O)CCC(=O)CN [Methyl Aminolevulinate·HCl] (concentration: 25 µM)	0.99 ± 0.033	0.739 ± 0.074
CC(C)NCC(O)COc1cccc2ccccc12 (stereo not drawn) [Propranolol·HCl] (concentration: 25 µM)	1.04 ± 0.061	0.633 ± 0.015
O=C(O)c1cccnc1 [Niacin (Known As Vitamin B3, Nicotinic Acid And Vitamin Pp)] (concentration: 25 µM)	0.945 ± 0.053	0.426 ± 0.096
CC[C@H]1OC(=O)[C@H](C)[C@@H](O[C@H]2C[C@@](C)(OC)[C@@H](O)[C@H](C)O2)[C@H](C)[C@@H](O[C@@H]2O[C@H](C)C[C@H](N(C)C)[C@H]2O)[C@](C)(O)C[C@@H](C)C(=O)[C@H](C)[C@@H](O)[C@]1(C)O [Erythromycin] (concentration: 25 µM)	0.97 ± 0.038	0.871 ± 0.061
CCC1(C)CC(=O)NC1=O (stereo not drawn) [Ethosuximide] (concentration: 25 µM)	1.05 ± 0.025	1.08 ± 0.074
CC(C)(C)NC(=O)[C@@H]1C[C@@H]2CCCC[C@@H]2CN1C[C@@H](O)[C@H](Cc1ccccc1)NC(=O)[C@H](CC(N)=O)NC(=O)c1ccc2ccccc2n1 [Saquinavir Mesylate] (concentration: 25 µM)	0.963 ± 0.0039	0.648 ± 0.065
CC1(C)O[C@@H]2C[C@H]3[C@@H]4CCC5=CC(=O)CC[C@]5(C)[C@@]4(F)[C@@H](O)C[C@]3(C)[C@]2(C(=O)CCl)O1 [Halcinonide] (concentration: 25 µM)	0.914 ± 0.03	0.883 ± 0.12
CSc1ccc2c(c1)N(CCC1CCCCN1C)c1ccccc1S2 (stereo not drawn) [Thioridazine·HCl] (concentration: 2.5 µM)	1.08 ± 0.014	0.646 ± 0.18
